Consider 17 compounds from PubChem BioAssay (EPA / NIEHS).

Read-out in assay [1]: Tissue plasminogen activator (tPA), PLAT (gene 5327)
The assay can be described thus: BSK_BE3C_tPA: BioMAP Diversity Plus: BE3C Assay for Tissue plasminogen activator (tPA) Biomarker Activity (AID 2283041).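 On outcome: tPA level quantified by ELISA one day after compound addition.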 The following applies: primary human bronchial epithelial cells; actives raise or lower the signal. The gist of the method: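 Primary human lung bronchial epithelial cultures receive test chemical; after 24 h, tPA is quantified by ELISA, and gain or loss of signal is fitted bidirectionally relative to DMSO baseline.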

Read-out in assay [2]: Interleukin-8 (IL8), CXCL8 (gene 3576)
As to the kind of experiment: BSK_CASM3C_IL8: BioMAP Diversity Plus: CASM3C Assay for Interleukin-8 (IL8) Biomarker Activity (AID 2283042).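 Further: IL-8 protein level quantified by ELISA.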 The following applies: primary human coronary artery smooth muscle cells; actives raise or lower the signal.

Read-out in assay [3]: Human Leukocyte Antigen - DR isotype (HLADR), HLA-DRA (gene 3122)
The assay can be described thus: BSK_CASM3C_HLADR: BioMAP Diversity Plus: CASM3C Assay for Human Leukocyte Antigen - DR isotype (HLADR) Biomarker Activity (AID 2283043).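 Further: cell-surface HLA-DR protein level quantified by ELISA.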 As to conditions: primary human coronary artery smooth muscle cells; actives raise or lower the signal.

Read-out in assay [4]: Macrophage colony-stimulating factor (MCSF), CSF1 (gene 1435)
The assay can be described thus: BSK_CASM3C_MCSF: BioMAP Diversity Plus: CASM3C Assay for Macrophage colony-stimulating factor (MCSF) Biomarker Activity (AID 2283044).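 Further: M-CSF protein amount quantified by ELISA after 24 h exposure.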 The following applies: primary human coronary artery smooth muscle cells; actives raise or lower the signal.

Read-out in assay [5]: Low-density lipoprotein receptor (LDLR), LDLR (gene 3949)
As to the kind of experiment: BSK_CASM3C_LDLR: BioMAP Diversity Plus: CASM3C Assay for Low-density lipoprotein receptor (LDLR) Biomarker Activity (AID 2283045).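 Further: LDLR protein level on the cell surface quantified by ELISA.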 As to conditions: primary human coronary artery smooth muscle cells; actives raise or lower the signal.

Read-out in assay [6]: Monocyte Chemoattractant Protein-1 (MCP1), CCL2 (gene 6347)
The assay can be described thus: BSK_CASM3C_MCP1: BioMAP Diversity Plus: CASM3C Assay for Monocyte Chemoattractant Protein-1 (MCP1) Biomarker Activity (AID 2283046).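 Further: MCP-1 level quantified by ELISA 24 h after dosing.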 As to conditions: primary human coronary artery smooth muscle cells; actives raise or lower the signal.

Assay [7] in a line: BSK_CASM3C_Proliferation: Cell Proliferation Assessment in the BioMAP Diversity Plus: CASM3C Assay (AID 2283047).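 Further: sulforhodamine B total protein stain as relative cell number at 560 nm; sub-confluent cells exposed 48 h before staining; fitted both ways against DMSO so gain or loss of cell number.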 As to conditions: primary human coronary artery smooth muscle cells.
Read-out in assay [8]: Monokine induced gamma interferon (MIG), CXCL9 (gene 4283)
The assay can be described thus: BSK_CASM3C_MIG: BioMAP Diversity Plus: CASM3C Assay for Monokine induced gamma interferon (MIG) Biomarker Activity (AID 2283048).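 Further: MIG protein level measured by ELISA.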 As to conditions: primary human coronary artery smooth muscle cells; actives raise or lower the signal.

Read-out in assay [9]: serum amyloid A (SAA), SAA1 (gene 6288)
The assay can be described thus: BSK_CASM3C_SAA: BioMAP Diversity Plus: CASM3C Assay for serum amyloid A (SAA) Biomarker Activity (AID 2283049).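 Further: SAA protein level quantified by ELISA.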 As to conditions: primary human coronary artery smooth muscle cells; actives raise or lower the signal.

The nature of assay [10]: BSK_CASM3C_SRB: Viability Assessment in the BioMAP Diversity Plus: CASM3C Assay (AID 2283050).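 Further: total protein by SRB staining as cytotoxicity measure in parallel cultures; cells exposed to compound for 24 h.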 As to conditions: primary human coronary artery smooth muscle cells.

The structures appear in SMILES notation. Active and inactive are the calls of the source. How the source made its calls: active means hit-call score of the fitted dose curve at least 0.9, where 1 is the maximum; inactive means score below 0.9.

As for `O=S(=O)(C(Cl)(Cl)Cl)C(Cl)(Cl)Cl`, the AC50 in assay [1] is 4.81 µM (active); in [2] it was 1.69 µM (active); in [3], 1.31 µM (active); in [4], 2.2 µM (active); in [6] it was 2.28 µM (active); in assay [7], 0.528 µM (active). The values for the concentration at half-maximal activity (AC50) in [8], in [9] and in assay [10] were 3.13 µM (active), 0.877 µM (active) and 1.54 µM (active), respectively. The outcome in [5] was inactive.

Take `Oc1cccc(-c2ccccc2)c1`: the outcome in assay [1], in assay [2], in [3], in [4], in assay [5] and in [8] was inactive. The result in assay [9] was inactive. The results for the AC50 in assay [6], in assay [7] and in assay [10] were 20 µM (active), 34.4 µM (active) and 28.7 µM (active), respectively.

As for `Cc1cccc(OP(=O)(Oc2cccc(C)c2)Oc2cccc(C)c2)c1`, the half-maximal activity concentration (AC50) was 0.677 µM (active) in [1], 0.139 µM (active) in [4] and 0.075 µM (active) in assay [6]. Also, the outcome in assay [2], in assay [3], in [5], in assay [7], in assay [8] and in [9] was inactive. Besides, the outcome in assay [10] was inactive.

Consider `O=C(Cc1ccccc1)OCCc1ccccc1`, for which the outcome in assay [1], in assay [2], in assay [3], in assay [4], in assay [5] and in assay [6] was inactive. For the same compound, the outcome in assay [7], in assay [8], in assay [9] and in assay [10] was inactive.

On to `O=C(N[C@H]1CN2CCC1CC2)c1ccc2c(c1)OCCO2`, for which the outcome in [1], in assay [2], in [3], in assay [4], in assay [5] and in [6] was inactive. Besides, the outcome in [7], in [8], in [9] and in assay [10] was inactive.

On to `Nc1c(Oc2ccccc2)cc(O)c2c1C(=O)c1ccccc1C2=O`, for which the outcome in [1], in assay [2], in assay [3], in assay [4], in assay [5] and in [6] was inactive. Further, the result in [7], in assay [8], in assay [9] and in assay [10] was inactive.

For the compound `OC(Cc1ccccc1Cl)(Cn1[nH]cnc1=S)C1(Cl)CC1` (stereo not given), the half-maximal activity concentration (AC50) in assay [1] is 20 µM (active); in assay [3] it was 26.7 µM (active); in assay [5], 3.97 µM (active); in assay [9] it was 5.29 µM (active); in [10] it was 31.4 µM (active). Moreover, the outcome in [2], in assay [4], in assay [6], in assay [7] and in assay [8] was inactive.

Consider `CCCCN(CCCC)C(=S)[S-].CCCCN(CCCC)C(=S)[S-].[Ni+2]`, for which the result in assay [1], in assay [2], in assay [3], in assay [4], in assay [5] and in assay [6] was inactive. Moreover, the result in [7], in assay [8], in assay [9] and in [10] was inactive.

For `O=C(O)C1(c2ccc3c(c2)OC[C@H](Cc2ccc(-c4ccccc4)cc2)[C@H]3O)CCCC1`, the concentration at half-maximal activity (AC50) in assay [1] was 4.2 µM (active); in [3], 25 µM (active); in assay [7] it was 33.3 µM (active). Besides, the outcome in assay [2], in [4], in [5], in [6], in assay [8] and in assay [9] was inactive. Also, in assay [10], the result was inactive.

In the case of `Oc1cc(Cl)c(Cl)cc1Cl`, the concentration at half-maximal activity (AC50) in [1] is 12.9 µM (active); in [7] it was 30.8 µM (active). In addition, the outcome in assay [2], in assay [3], in [4], in assay [5], in [6] and in [8] was inactive. In addition, the result in assay [9] and in assay [10] was inactive.

As for `c1ccc(-c2cccc(-c3ccccc3)c2)cc1`, the AC50 in [1] is 6.98 µM (active); in assay [10] it was 33.5 µM (active). The outcome in assay [2], in assay [3], in assay [4], in [5], in assay [6] and in [7] was inactive. Besides, the result in assay [8] and in assay [9] was inactive.

In the case of `O=C(O)COc1cc(Cl)c(Cl)cc1Cl`, the result in assay [1], in assay [2], in assay [3], in [4], in assay [5] and in assay [6] was inactive. Also, the outcome in [7], in [8], in assay [9] and in assay [10] was inactive.

Take `OCCN(CCO)CCO`: the outcome in [1], in assay [2], in [3], in assay [4], in assay [5] and in assay [6] was inactive. Also, the outcome in assay [7], in assay [8], in assay [9] and in assay [10] was inactive.

For `Cc1cc(C(C)(C)c2ccc(O)c(C)c2)ccc1O`, the AC50 in assay [1] was 15.2 µM (active); in assay [3], 17.4 µM (active); in assay [4] it was 15.2 µM (active); in [7], 15.7 µM (active); in assay [9] it was 17 µM (active); in assay [10] it was 14.9 µM (active). In addition, the result in [2], in [5], in assay [6] and in assay [8] was inactive.

As to `CC(C)(C)c1ccccc1O`, the result in assay [1], in assay [2], in assay [3], in assay [4], in assay [5] and in [6] was inactive. Moreover, the outcome in assay [7], in assay [8], in assay [9] and in assay [10] was inactive.

For `CCCCCCCCCCCCN(C)C`, the outcome in assay [1], in [2], in assay [3], in assay [4], in assay [6] and in [7] was inactive. Also, the result in [8], in assay [9] and in assay [10] was inactive. The AC50 in assay [5] was 26.7 µM (active).

With `CC(C=O)Cc1ccc2c(c1)OCO2` (stereo not given), the outcome in [1], in assay [2], in assay [3], in [4], in assay [5] and in assay [6] was inactive. The result in assay [7], in assay [8], in assay [9] and in assay [10] was inactive.

In general, AC50 refers to the concentration giving half of the maximal activity seen.
